Results as given in the supplement of paper PMC8728848.
About 410 targets per protein were measured; listed, in parts, are those with the strongest signals and a random draw of the rest.

How the values were obtained:
Assay in all cases: glycan array binding signal (z-score within array); higher = stronger binding
Conditions in all cases: glycan notation: IUPAC condensed, linker removed
GalNAc(b1-3)GlcNAc = biological target: GalNAc(b1-3)GlcNAc
How it was run: (§1)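 Columns mapping to the same glycan were averaged after glycan names were converted to IUPAC-condensed notation. The data come from 3228 arrays in the Consortium for Functional Glycomics database, limited to those with an available protein sequence. Binding is reported as a within-array Z-score averaged across arrays of one protein sequence and across linkers.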

[1] = biological target: Glc(a1-6)Glc(a1-6)Glc(a1-6)Glc
How it was run: as §1

[2] = biological target: GlcNAc(a1-4)Gal(b1-3)GlcNAc
How it was run: as §1

[3] = biological target: GlcNAc(b1-2)Man(a1-3)[GlcNAc(b1-2)Man(a1-6)]Man(b1-4)GlcNAc(b1-4)[Fuc(a1-6)]GlcNAc
How it was run: as §1

[4] = biological target: GlcNAc(b1-3)Gal(b1-4)GlcNAc(b1-3)Gal(b1-4)GlcNAc(b1-3)Gal(b1-4)GlcNAc(b1-3)Gal(b1-4)GlcNAc(b1-2)Man(a1-3)[GlcNAc(b1-3)Gal(b1-4)GlcNAc(b1-3)Gal(b1-4)GlcNAc(b1-3)Gal(b1-4)GlcNAc(b1-3)Gal(b1-4)GlcNAc(b1-2)Man(a1-6)]Man(b1-4)GlcNAc(b1-4)[Fuc(a1-6)]GlcNAc
How it was run: as §1

[5] = biological target: GlcNAc(b1-4)GlcNAc(b1-4)GlcNAc
How it was run: as §1

[6] = biological target: GlcNAc(b1-4)GlcNAc(b1-4)GlcNAc(b1-4)GlcNAc(b1-4)GlcNAc
How it was run: as §1

[7] = biological target: GlcNAc(b1-6)Gal(b1-4)GlcNAc
How it was run: as §1

GlcNAc(b1-6)GalNAc = biological target: GlcNAc(b1-6)GalNAc
How it was run: as §1

[8] = biological target: Neu5Ac(a2-3)Gal(b1-3)GalNAc
How it was run: as §1

[9] = biological target: Neu5Ac(a2-3)Gal(b1-3)GalNAc(b1-4)[Neu5Ac(a2-3)]Gal(b1-4)Glc
How it was run: as §1

[10] = biological target: Neu5Ac(a2-3)Gal(b1-4)GlcNAc(b1-2)Man
How it was run: as §1

[11] = biological target: Neu5Ac(a2-3)Gal(b1-4)GlcNAc(b1-2)Man(a1-3)[Neu5Ac(a2-3)Gal(b1-4)GlcNAc(b1-2)Man(a1-6)]Man(b1-4)GlcNAc(b1-4)[Fuc(a1-6)]GlcNAc
How it was run: as §1

[12] = biological target: Neu5Ac(a2-3)Gal(b1-4)GlcNAc(b1-2)[Neu5Ac(a2-3)Gal(b1-4)GlcNAc(b1-4)]Man(a1-3)[GlcNAc(b1-4)][Neu5Ac(a2-3)Gal(b1-4)GlcNAc(b1-2)[Neu5Ac(a2-3)Gal(b1-4)GlcNAc(b1-6)]Man(a1-6)]Man(b1-4)GlcNAc(b1-4)GlcNAc
How it was run: as §1

[13] = biological target: Neu5Ac(a2-3)Gal(b1-4)GlcNAc(b1-3)Gal(b1-4)GlcNAc(b1-2)Man(a1-3)[Neu5Ac(a2-3)Gal(b1-4)GlcNAc(b1-3)Gal(b1-4)GlcNAc(b1-2)Man(a1-6)]Man(b1-4)GlcNAc(b1-4)GlcNAc
How it was run: as §1

[14] = biological target: Neu5Ac(a2-3)Gal(b1-4)[Fuc(a1-3)]GlcNAc(b1-2)Man
How it was run: as §1

[15] = biological target: Neu5Ac(a2-3)Gal6S(b1-4)GlcNAc
How it was run: as §1

[16] = biological target: Neu5Ac(a2-6)Gal(b1-4)GlcNAc(b1-2)Man(a1-3)[GlcNAc(b1-2)Man(a1-6)]Man(b1-4)GlcNAc(b1-4)GlcNAc
How it was run: as §1

[17] = biological target: Neu5Ac(a2-6)Gal(b1-4)GlcNAc(b1-3)Gal(b1-4)GlcNAc(b1-2)Man(a1-3)[Neu5Ac(a2-6)Gal(b1-4)GlcNAc(b1-3)Gal(b1-4)GlcNAc(b1-2)Man(a1-6)]GalNAc
How it was run: as §1

[18] = biological target: Neu5Ac(a2-6)Gal(b1-4)GlcNAc(b1-3)Gal(b1-4)GlcNAc(b1-3)GalNAc
How it was run: as §1

[19] = biological target: Neu5Ac(a2-6)Gal(b1-4)GlcNAc(b1-3)Gal(b1-4)GlcNAc(b1-6)[Gal(b1-3)]GalNAc
How it was run: as §1

[20] = biological target: Neu5Ac(a2-6)Gal(b1-4)GlcNAc(b1-3)Gal(b1-4)[Fuc(a1-3)]GlcNAc(b1-3)Gal(b1-4)[Fuc(a1-3)]GlcNAc
How it was run: as §1

[21] = biological target: Neu5Ac(a2-6)GlcNAc(b1-4)GlcNAc(b1-4)GlcNAc
How it was run: as §1

[22] = biological target: Neu5Ac(a2-8)Neu5Ac(a2-3)Gal(b1-4)GlcNAc
How it was run: as §1

[23] = biological target: Neu5Ac(a2-8)Neu5Ac(a2-3)[Gal(b1-3)GalNAc(b1-4)]Gal(b1-4)Glc
How it was run: as §1

[24] = biological target: Neu5Ac(a2-8)Neu5Gc(a2-3)Gal(b1-4)GlcNAc
How it was run: as §1

[25] = biological target: Neu5Ac9Ac(a2-3)Gal(b1-3)GlcNAc
How it was run: as §1

[26] = biological target: Neu5Gc(a2-8)Neu5Gc(a2-3)Gal(b1-4)GlcNAc(b1-3)Gal(b1-4)GlcNAc
How it was run: as §1

B1: PX9937D-bvu-500-26-500 (Bacteroides vulgatus) (protein)
chain: DPVSDITDLNYWKTPEQFDSFVFGLHSRFRSHSWNMFLLGEARSDVFGGIPFGGEATQGMERFPYNTLNAENPGISGFGDLYQNINQMNLFISRTLHTDVLTESARNYYLGQVYGLRAYYMYQLYRSWGDVVFTEEPSLGFEVGKLAKAATPAAEIFEQVKKDIESSLSYFGSDYTIKEKKSLWSKAATLMLKADVYLWSAHRDGGEGDARTAKNALVDIQNNISRSNLDLMDTYQGVFAYDNKGNKEIIFTIHNELFEYNLWNGNNDLFPQADYLGKFYNADGTLINTSVENNFGIMRLMVKLENFKKFLPGDTRRDVTLKDVYNKVENGKLELVGVYPHKYWGVMNGSTRVRCDDYPIYRYSDLLLMLAEAKVLLGEDPATEINRVRRRAFGDAYDASTVGFPNQEVDKRPADAVLQERLFEFMLEGKRWYDLRRFGDSYVLDYTPAEPARLLWPINQGALTNNPLLKQTVGY
With B1 as the binder, how does the “glycan array binding signal (z-score)” value (GalNAc(b1-3)GlcNAc) read?
Its value is -0.418.

And the “glycan array binding signal (z-score)” value [1]?
Its value is -0.405.

What about the “glycan array binding signal (z-score)” value [2] of the same binder?
Its value is -0.056.

What about the “glycan array binding signal (z-score)” value [3] of the same binder?
The value was -0.178.

What about the “glycan array binding signal (z-score)” value [4] of the same binder?
The value was -0.298.

And the “glycan array binding signal (z-score)” value [5]?
The value was -0.41.

What about the “glycan array binding signal (z-score)” value [6] of the same binder?
Its value is -0.558.

What about the “glycan array binding signal (z-score)” value [7] of the same binder?
The value was 0.08.

What about the “glycan array binding signal (z-score)” value (GlcNAc(b1-6)GalNAc) of the same binder?
Its value is 0.455.

What about the “glycan array binding signal (z-score)” value [8] of the same binder?
The value was -0.219.

What about the “glycan array binding signal (z-score)” value [9] of the same binder?
The value was -0.308.

What about the “glycan array binding signal (z-score)” value [10] of the same binder?
Its value is -0.574.

What about the “glycan array binding signal (z-score)” value [11] of the same binder?
Its value is -0.13.

And the “glycan array binding signal (z-score)” value [12]?
Its value is -0.306.

And the “glycan array binding signal (z-score)” value [13]?
Its value is 0.163.

What about the “glycan array binding signal (z-score)” value [14] of the same binder?
The value was 0.114.

And the “glycan array binding signal (z-score)” value [15]?
The value was -0.307.

And the “glycan array binding signal (z-score)” value [16]?
Its value is -0.121.

And the “glycan array binding signal (z-score)” value [17]?
The value was 4.23.

And the “glycan array binding signal (z-score)” value [18]?
Its value is -0.414.

What about the “glycan array binding signal (z-score)” value [19] of the same binder?
The value was 0.256.

And the “glycan array binding signal (z-score)” value [20]?
Its value is 0.021.

What about the “glycan array binding signal (z-score)” value [21] of the same binder?
Its value is 0.037.

And the “glycan array binding signal (z-score)” value [22]?
Its value is -0.636.

What about the “glycan array binding signal (z-score)” value [23] of the same binder?
The value was -0.284.

And the “glycan array binding signal (z-score)” value [24]?
Its value is 10.6.

And the “glycan array binding signal (z-score)” value [25]?
The value was -0.36.

What about the “glycan array binding signal (z-score)” value [26] of the same binder?
Its value is -0.056.
